target: PUM1 PUF domain R4-FGC (Homo sapiens, UniProt Q14671 828-1176, N971F;H972G;Q975C); test: yeast three-hybrid, YBZ-1, SC-Leu-His + 0.5 mM 3-AT, 4 days; conditions: tags: N-Gal4 AD-HA kept; label: inside an RPR1-promoter hybrid RNA with tandem MS2 sites; ssRNA
Method in brief: (§1)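 A centromeric plasmid in strain YBZ-1 co-expressed Pumilio-1 PUF domain libraries, randomized at the three base-contacting residues of each repeat, with matching RNA elements; the strain carries a LexA–MS2 coat fusion and a HIS3 reporter. After four days on SC-Leu (input) or SC-Leu-His + 0.5 mM 3-AT (selection), the repeat regions were PCR-amplified and Illumina-sequenced. The interaction score is the log change in variant frequency from input to selection, using log2 and a pseudocount of 1 where absent.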

| Sequence | binding signal |
| --- | --- |
| GGCUAGAACUAGUGGAUCCCCCGGCGCCCGGCGGCUCGAGCCCGGGUAAGUGUACAUAGUCUGCAUGCCGCCGGGCGCCAUGCCUGCAGGUCGACUCUAGAAAACAUG | 0.93 log2 enrichment (interaction score) |
| GGCUAGAACUAGUGGAUCCCCCGGCGCCCGGCGGCUCGAGCCCGGGUAAGUGUAUAUAGUCUGCAUGCCGCCGGGCGCCAUGCCUGCAGGUCGACUCUAGAAAACAUG | 3.05 log2 enrichment (interaction score) |
| GGCUAGAACUAGUGGAUCCCCCGGCGCCCGGCGGCUCGAGCCCGGGUAAGUGUAAAUAGUCUGCAUGCCGCCGGGCGCCAUGCCUGCAGGUCGACUCUAGAAAACAUG | 1 log2 enrichment (interaction score) |

target: PUM1 PUF domain R4-CCG (Homo sapiens, UniProt Q14671 828-1176, N971C;H972C;Q975G); test: as above; conditions: tags: N-Gal4 AD-HA kept; label: inside an RPR1-promoter hybrid RNA with tandem MS2 sites; ssRNA
Method in brief: as §1

| Sequence | binding signal |
| --- | --- |
| GGCUAGAACUAGUGGAUCCCCCGGCGCCCGGCGGCUCGAGCCCGGGUAAGUGUACAUAGUCUGCAUGCCGCCGGGCGCCAUGCCUGCAGGUCGACUCUAGAAAACAUG | 0.76 log2 enrichment (interaction score) |
| GGCUAGAACUAGUGGAUCCCCCGGCGCCCGGCGGCUCGAGCCCGGGUAAGUGUAUAUAGUCUGCAUGCCGCCGGGCGCCAUGCCUGCAGGUCGACUCUAGAAAACAUG | 1.84 log2 enrichment (interaction score) |
| GGCUAGAACUAGUGGAUCCCCCGGCGCCCGGCGGCUCGAGCCCGGGUAAGUGUAAAUAGUCUGCAUGCCGCCGGGCGCCAUGCCUGCAGGUCGACUCUAGAAAACAUG | 2.6 log2 enrichment (interaction score) |

Source: PMC8384837, “Expanding the binding specificity for RNA recognition by a PUF domain”
